Assay outcomes (PubChem BioAssay)
HEK293 tox – qHTS of GLP-1 Receptor Inverse Agonists: Cytotox Screen. actives 0.13% (n = 410,000). Potency, µM (top dose mostly 38.3 µM), for inactives: at the highest dose activity change, negative = inhibition, actives largely listed as inhibitors. HEK293 cAMP-luciferase reporter cells, luminescence, 24 h;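 also: loss of luciferase light is scored as toxicity; % is scaled to controls: 0 for no effect and ±100 for the full control effect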
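To flag toxic compounds, the library was rerun on cells for 24 hr at 37 deg C and 5% CO2. Viability-linked luminescence was captured 12 min after adding luciferase detection reagent.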
EPAC2 antag – qHTS for Antagonist of cAMP-regulated guanine nucleotide exchange factor 2 (EPAC2): primary screen | Potency, µM (series often up to 114 µM), without a hit: top-dose activity, negative = inhibition, most hits filed as inhibitors | actives 0.18% (n = 360,000) | Rap guanine nucleotide exchange factor 4 (Homo sapiens), Q8WZA2 | EPAC2 GEF exchange of Rap1B-BODIPY-GDP, fluorescence | AID 720708, 2013; also: % is scaled to controls: 0 for no effect and ±100 for the full control effect; nearly all actives have a fitted effect of over 45% in size
Target sequence (Q8WZA2 whole entry, looked up): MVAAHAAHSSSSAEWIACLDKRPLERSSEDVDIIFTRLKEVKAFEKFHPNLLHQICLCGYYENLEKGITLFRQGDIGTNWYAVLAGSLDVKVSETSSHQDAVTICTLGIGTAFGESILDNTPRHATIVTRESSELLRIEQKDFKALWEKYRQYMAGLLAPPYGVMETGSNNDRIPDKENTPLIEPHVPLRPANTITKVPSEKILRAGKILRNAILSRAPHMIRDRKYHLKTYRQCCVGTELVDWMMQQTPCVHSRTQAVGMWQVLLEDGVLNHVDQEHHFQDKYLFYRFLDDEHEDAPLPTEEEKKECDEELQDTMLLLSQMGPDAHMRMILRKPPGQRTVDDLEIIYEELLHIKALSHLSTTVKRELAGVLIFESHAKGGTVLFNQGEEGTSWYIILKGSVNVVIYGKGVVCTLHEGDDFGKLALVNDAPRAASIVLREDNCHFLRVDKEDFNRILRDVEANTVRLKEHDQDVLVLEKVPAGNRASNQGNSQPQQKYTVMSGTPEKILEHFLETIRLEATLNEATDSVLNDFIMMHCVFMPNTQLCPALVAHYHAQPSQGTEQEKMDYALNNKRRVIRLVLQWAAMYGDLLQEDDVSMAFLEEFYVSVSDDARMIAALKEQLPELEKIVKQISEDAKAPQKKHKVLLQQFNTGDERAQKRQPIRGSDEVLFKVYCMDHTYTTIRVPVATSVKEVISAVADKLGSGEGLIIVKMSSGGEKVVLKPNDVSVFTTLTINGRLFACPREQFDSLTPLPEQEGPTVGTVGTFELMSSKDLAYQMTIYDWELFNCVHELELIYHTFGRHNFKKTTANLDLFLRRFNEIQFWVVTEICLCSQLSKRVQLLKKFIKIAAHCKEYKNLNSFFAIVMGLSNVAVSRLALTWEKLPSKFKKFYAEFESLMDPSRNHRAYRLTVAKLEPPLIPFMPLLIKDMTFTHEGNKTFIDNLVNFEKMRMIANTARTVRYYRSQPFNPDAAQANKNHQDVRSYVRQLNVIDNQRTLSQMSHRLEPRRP
EPAC1 antagonist – qHTS for Antagonist of cAMP-regulated guanine nucleotide exchange factor 3 (EPAC1): primary screen; Rap guanine nucleotide exchange factor 3 (Homo sapiens), O95398; EPAC1 GEF assay, Rap1b-BODIPY-GDP exchange fluorescence; Potency, µM (top dose mostly 115 µM), without a hit: top-dose activity change, negative = inhibition, actives largely listed as inhibitors; actives 0.14% (n = 360,000);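 also: plate controls were vehicle for no effect and positive control for full effect; nearly all actives have a fitted effect of over 50% in size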
USP1-UAF1 inh – Inhibitors of USP1/UAF1: Primary Screen. Potency, µM (doses to about 57.1 µM), inactives show at the highest dose activity change, negative = inhibition, usual class: inhibitors. recombinant USP1/UAF1, Ub-Rhodamine cleavage fluorescence. actives 0.23% (n = 390,000). AID 743255, 2014; also: % is scaled to controls: 0 for no effect and ±100 for the full control effect; nearly all actives have a fitted effect of over 60% in size
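USP1/UAF1 complex (1 nM) preincubated 15 min at room temperature with compound, then Ub-Rho substrate (150 nM final) added. Kinetic fluorescence at 480/540 nm over 6 reads at 60 s intervals; 50 mM HEPES pH 7.8, 0.5 mM EDTA, 0.1 mg/ml BSA, 1 mM TCEP, 0.01% Tween-20.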
EPAC1 ag – qHTS for Agonist of cAMP-regulated guanine nucleotide exchange factor 3 (EPAC1): primary screen | actives 0.073% (n = 360,000) | EPAC1 agonist qHTS, biochemical assay; response scale: 100% = response to 6.5 mM cAMP | AID 720707, 2013 | Potency, µM (highest dose often 154 µM), for inactives: top-dose activation, actives largely listed as activators; also: nearly all actives have a fitted effect of over 60% in size
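Read-out is the fluorescence drop as BODIPY-GDP leaves Rap1B (480 nm excitation, 540 nm emission), recorded every 5 minutes over 30 minutes. Reactions held 100 nM EPAC1, 250 nM Rap1B–BODIPY-GDP and 50 uM GDP, with 6.5 mM cAMP setting full activation.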
EPAC2 ag – qHTS for Agonist of cAMP-regulated guanine nucleotide exchange factor 4 (EPAC2): primary screen. Rap guanine nucleotide exchange factor 4 (Homo sapiens), Q8WZA2. EPAC2 activation, biochemical qHTS; response scale: 100% = 6.5 mM cAMP response. Potency, µM (top dose mostly 154 µM), inactives show top-dose activation, usual class: activators. actives 0.079% (n = 360,000). AID 720711, 2013; also: nearly all actives have a fitted effect of over 50% in size
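EPAC2 (100 nM) mixed with Rap1B loaded with BODIPY-GDP (250 nM) plus 50 uM unlabeled GDP; compounds pinned in, 5 min RT, then read every 5 min for 30 min (ex 480, em 540 nm). Normalized to cAMP control.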
* = called active by the depositor; [ ] = dose if it differs, or a comment. Most compounds without a hit are left out; they make up all but 0.55% or so of the library. Calls follow the shape of the dose curve; as a rule, active = well fitted curve in the direction sought with a large enough effect; inconclusive = small, poorly fitted or top-dose-only effect, or another doubt; inactive = no such curve, though single readings can be large; an effect the other way counts as inactive or inconclusive. Potency is read from the fitted curve at half-maximal effect.

Results for COc1ccc(C2C(O)C(c3c[nH]c4ccccc34)=NN2C(=O)CCl)cc1 (centres undefined) ?
HEK293 tox: 11µM*; EPAC2 antag: -13%; EPAC1 antagonist: inconclusive; USP1-UAF1 inh: -13%; EPAC1 ag: -2%; EPAC2 ag: 9%

What do the screens show for `CC1=C(SCc2ccccc2)C(=O)c2ccccc2C1=O`?
HEK293 tox: -8%; EPAC2 antag: inconclusive; EPAC1 antagonist: inconclusive; USP1-UAF1 inh: 16µM*; EPAC1 ag: -3%; EPAC2 ag: 26%

What do the screens show for `CCN(CC)C(=O)CSc1nc2cc3c(cc2c(=O)n1CCCCCC(=O)NCCc1ccc(OC)c(OC)c1)OCO3`?
HEK293 tox: -4%; USP1-UAF1 inh: -22%

Results for O=C(C1=NN(c2ccccc2)C2C(=O)N(c3cccc(Cl)c3)C(=O)C12)c1ccccc1 (centres undefined) ?
HEK293 tox: 115%; EPAC2 antag: 32%; EPAC1 antagonist: 50µM*; USP1-UAF1 inh: inconclusive; EPAC1 ag: -82%; EPAC2 ag: 10%

How did O=c1cc(CSc2nc3ccccc3c(=O)[nH]2)c2ccc(O)cc2o1 do in these assays?
HEK293 tox: -4%; EPAC2 antag: -16%; EPAC1 antagonist: 50µM*; USP1-UAF1 inh: -14%; EPAC1 ag: -23%; EPAC2 ag: 5%

What do the screens show for `Cc1c(N=C2C=CC(=O)c3ccccc32)c(=O)n(-c2ccccc2)n1C`?
HEK293 tox: -8%; EPAC2 antag: -14%; EPAC1 antagonist: inconclusive; USP1-UAF1 inh: 32µM*; EPAC1 ag: 16%; EPAC2 ag: 25%

What do the screens show for `Cc1cccc(N=Nc2ccc(O)c3ncccc23)c1`?
HEK293 tox: -15%; EPAC2 antag: -23%; EPAC1 antagonist: -23%; USP1-UAF1 inh: 0%; EPAC1 ag: 6%; EPAC2 ag: 8%

How did CCCCc1c(C(=O)O)cc(OC)cc1C(=O)O do in these assays?
HEK293 tox: -9%; EPAC2 antag: 8%; EPAC1 antagonist: 10%; USP1-UAF1 inh: -2%; EPAC1 ag: 6%; EPAC2 ag: -1%

How did CCSC1=NSC2=NC(=O)/C(=C\c3coc4ccccc4c3=O)C(=N)N12 do in these assays?
HEK293 tox: 19%; EPAC2 antag: 74%; EPAC1 antagonist: 86%; USP1-UAF1 inh: 22µM*; EPAC1 ag: 45µM*; EPAC2 ag: 100µM*

What do the screens show for `O=C(O)COc1ccccc1/C=N/NC(=O)CSc1nnc(SCc2ccc(Cl)cc2)s1`?
HEK293 tox: -32%; EPAC2 antag: -15%; EPAC1 antagonist: 11%; USP1-UAF1 inh: -20%; EPAC1 ag: 0%; EPAC2 ag: -2%

What do the screens show for `CCc1ccc(/C=C2/SC(=S)N(CCCC(=O)Nc3ccccc3C(=O)O)C2=O)cc1`?
HEK293 tox: -7%; EPAC2 antag: inconclusive; EPAC1 antagonist: 40µM*; USP1-UAF1 inh: -19%; EPAC1 ag: 2%; EPAC2 ag: -6%

Results for N#C/C(=C/c1cccn1-c1cccc(C(=O)O)c1)c1ccc(Cl)cc1 ?
HEK293 tox: -23%; EPAC2 antag: 40µM*; EPAC1 antagonist: -12%; USP1-UAF1 inh: -16%; EPAC1 ag: -9%; EPAC2 ag: -2%

How did O=c1[nH][nH]c(-c2ccccc2O)c1C(C[N+](=O)[O-])c1ccc(Br)cc1 (centres undefined) do in these assays?
HEK293 tox: 18%[1.53 µM]; EPAC2 antag: 11µM*; EPAC1 antagonist: 17%; USP1-UAF1 inh: -12%; EPAC1 ag: -13%; EPAC2 ag: -9%

What do the screens show for `O=C1NC(=Nc2ccccc2Cl)S/C1=C\c1cc([N+](=O)[O-])ccc1O`?
HEK293 tox: -19%; EPAC2 antag: 18µM*; EPAC1 antagonist: 79µM*; USP1-UAF1 inh: inconclusive; EPAC1 ag: -21%; EPAC2 ag: -10%

What do the screens show for `CC1CC(C)(C)NC(=S)N1CCCC(=O)Nc1ccc(Br)cc1` (centres undefined)?
HEK293 tox: 11µM*; EPAC2 antag: -19%; EPAC1 antagonist: inconclusive; USP1-UAF1 inh: 4%; EPAC1 ag: -3%; EPAC2 ag: 5%

How did COc1ccc(C(=O)O/N=C(\N)Cc2ccc(Cl)c(Cl)c2)cc1OC do in these assays?
HEK293 tox: 5.6µM*; EPAC2 antag: -9%; EPAC1 antagonist: -11%; USP1-UAF1 inh: -7%; EPAC1 ag: 3%; EPAC2 ag: 16%

What do the screens show for `C#Cc1ccc([C@@H]2C=C(C(=O)Nc3ccccc3)O[C@H](OCC)[C@H]2CCCO)cc1`?
HEK293 tox: 0%; EPAC2 antag: inconclusive; EPAC1 antagonist: -23%; USP1-UAF1 inh: -19%; EPAC1 ag: -1%; EPAC2 ag: 4%

How did Cc1cccc(-n2c(C)cc(/C=C3\C(=N)N4N=C(CC(C)C)SC4=NC3=O)c2C)c1 do in these assays?
HEK293 tox: -3%; EPAC2 antag: 12%; EPAC1 antagonist: 8%; USP1-UAF1 inh: -18%; EPAC1 ag: -4%; EPAC2 ag: 4%

Results for CCOC(=O)c1ccc(/C=C2/C=C(c3ccccc3)N(c3ccc(Cl)c(C(=O)O)c3)C2=O)cc1 ?
HEK293 tox: -15%; EPAC2 antag: inconclusive; EPAC1 antagonist: inconclusive; USP1-UAF1 inh: 25µM*; EPAC1 ag: 19%; EPAC2 ag: 8%

How did Cc1nc(N2C(=O)C(=O)/C(=C(/O)c3ccccc3)C2c2ccco2)sc1C (centres undefined) do in these assays?
HEK293 tox: -23%; EPAC2 antag: 14%; EPAC1 antagonist: 9%; USP1-UAF1 inh: -9%; EPAC1 ag: -3%; EPAC2 ag: 4µM*

Results for O=c1cc(-c2ccc(O)cc2)oc2c(-c3c(O)cc(O)c4c(=O)cc(-c5ccc(O)cc5)oc34)c(O)cc(O)c12 ?
HEK293 tox: 4%; EPAC2 antag: 7%; EPAC1 antagonist: -6%; USP1-UAF1 inh: -9%; EPAC1 ag: -9%; EPAC2 ag: 5%

How did COC(=O)c1ccc(N2C(=O)Cc3cc(OC)c(OC)cc3C2c2ccc(F)cc2)cc1 (centres undefined) do in these assays?
HEK293 tox: 7%; USP1-UAF1 inh: -14%
